Screening results (PubChem BioAssay)
Hits are enriched below; roughly 2.1% of the tested compounds scored in any of these assays.
aSyn 5UTR inh: 5' untranslated region of α-synuclein, MLPCN primary screen. alpha-synuclein 5'UTR reporter, inhibitor activity. inhibition, % (tested at 7.5 µM). 0.82% of 300,000 active; in the data active = inhibition above about 60%;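 note: H4 neuroglioblastoma cells stably carrying SNCA 5'UTR luciferase fusion; 0% = DMSO wells and 100% = positive control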
APP transl inh: APP translation inhibition; SH-SY5Y APP 5'UTR-luciferase reporter, luminescence; inhibition, % at 2 µM; 0.82% of 190,000 active; AID 1285;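 active = inhibition above a set limit, derived from the sample mean plus 3 SD, cut at about 45% in these data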
KLF5 inh: inhibitors of KLF5 expression | DLD-1 KLF5 promoter-luciferase reporter, luminescence | inhibition, % at 5 µM | 0.23% of 290,000 active;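 active = inhibition above a per-plate limit of that plate's mean compound inhibition plus 3 SD, cut at about 60% in these data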;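 note: 0% = DMSO wells and 100% = LY294002 at 200 µM; higher means less KLF5 promoter-driven luciferase light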
Ba/F3 V617F tox: loss of viability in JAK2V617F-driven Ba/F3 cells; AID 1446; inhibition, % at 5.6 µM; Ba/F3 EpoR-JAK2V617F viability, ATP luminescence; 1.1% of 220,000 active;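 active = inhibition above the campaign mean plus 3 SD over all tested compounds, cut at about 24% in these data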;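 note: cytokine-independent growth of Ba/F3 cells driven by EpoR plus mutant JAK2; 0% = DMSO-treated cells and 100% = JAK inhibitor I control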
BaF3 tox: reduces parental Ba/F3 cell viability, JAK2V617F counter-screen. CellTiter-Glo ATP luminescence. inhibition, % at 5.6 µM. 1.1% of 220,000 active;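 active = inhibition above a per-campaign cutoff, the mean inhibition of all tested compounds plus 3 SD, cut at about 27% in these data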;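 note: 0% = DMSO wells and 100% = JAK Inhibitor I control wells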
IEC-6 cytotox: IEC-6 cytotoxicity, counter-screen for KLF5 inhibitors; 0.78% of 290,000 active; luminescence viability; inhibition, % at 5 µM;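 note: 0% = plate median of test compound wells and 100% = cytotoxic reference compound wells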
IEC-6 tox confirm: confirmation of cytotoxic compounds in rat IEC-6 intestinal epithelial cells. shares compounds with IEC-6 cytotox. 63% of 1,900 active. inhibition, % at 5 µM. IEC-6 rat intestinal epithelial viability, luminescence;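 note: 0% = vehicle and 100% = reference cytotoxic drug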
Numbers without * were called inactive; i = inactive; x = no result given. Cut-off read from the data, not from the text of the source, unless noted: active = inhibition above about 22%; inactive = the rest.

SMILES	aSyn 5UTR inh	APP transl inh	KLF5 inh	Ba/F3 V617F tox	BaF3 tox	IEC-6 cytotox	IEC-6 tox confirm
Cc1cccc(/C=N\NC(=O)c2ccc(Cl)cc2)c1O	57	-2	-50	-1	2	23*	51*
Cc1cccc(C)c1NC(=O)c1nc(S(=O)(=O)Cc2ccccc2)ncc1Cl	19	x	18	x	x	38*	15
Cc1ccc(S(=O)(=O)NCCc2cn3nc(C)c(C)nc3n2)cc1C	-4	x	-8	x	x	-5	x
CC(C)Cn1c(N)c(C(=O)COC(=O)[C@@H]2CCCN2C(=O)c2cccs2)c(=O)n(C)c1=O	13	-10	-7	-1	1	-3	x
Cc1ccc(NC(=O)C2c3ccccc3Oc3ccccc32)nc1	27	11	-14	1	13	46*	41*
COc1ccc(Nc2nc3ccc(C)cc3cc2C#N)c(OC)c1	-50	4	-16	-2	2	4	x
Cc1cc(=O)oc2cc(OCC(=O)N(C)C3CCS(=O)(=O)C3)c(Cl)cc12 (centres undefined)	-23	x	-13	x	x	3	x
COC(=O)c1c(C)oc2ccc(N(C(=O)c3ccncc3)S(=O)(=O)c3ccc(C)cc3)cc12	110*	89*	45	86*	75*	52*	57*
COc1cc(-c2noc(C)c2C#Cc2ccc(N)cc2)cc(OC)c1OC	88*	x	56	x	x	87*	64*
COc1ccc(C2=Nc3cccc4cccc(c34)N2)cc1	2	-2	-19	-4	-3	4	x
COc1ccc(-c2cc(C(=O)N3CCN(c4ccccc4)CC3)c3ccccc3n2)cc1	-35	75*	-5	2	10	28*	6
COc1ccc(C(=O)N/N=C/c2ccccc2OC(=O)c2ccccc2)cc1	53	x	-64	x	x	94*	12
Cc1ccc(NC(=O)c2cc(-n3cnnc3)ccc2Cl)cc1	-12	7	-18	-2	3	-2	x
Cc1cc2ncn(CCOc3ccccc3)c2cc1C	-168	-58	-107	3	8	0	x
COc1ccc(/C=N/NC(=O)c2ccco2)cc1COc1ccc(F)cc1	22	x	-23	x	x	2	x
CCOC(=O)c1cc[nH]c1C	13	-10	-7	-1	0	4	x
CC(C)C[C@@]12C(=O)N(c3cccc(F)c3)C(=O)N1[C@H](c1ccc(Cl)cc1)[C@@H]1C(=O)N(C3CCCCC3)C(=O)[C@@H]12	-2	x	x	x	x	x	x
Cc1c(C(=O)OCC2CCCO2)[nH]c2c1C(=O)CC(c1ccco1)C2 (centres undefined)	-46	33	-14	11	4	38*	47*
CC1CC(C)(C)Nc2ccc(N=O)cc21 (centres undefined)	32	65*	-62	97*	93*	24*	21
CC(C)C(=O)NC(c1cccs1)c1cc([N+](=O)[O-])c2cccnc2c1O (centres undefined)	53	-3	-17	3	8	-2	x
O=C(/C=C/c1ccccc1)Nc1ccc(NC(=O)c2cccs2)cc1	-29	x	-13	0	-1	1	x
CC1CN(S(=O)(=O)c2cccc(C(=O)NCCCn3ccnc3)c2)CC(C)O1 (centres undefined)	5	3	-22	1	5	1	x
O=C(/C=C/c1ccc(OC(F)F)cc1)Nc1cccc(S(=O)(=O)N2CCOCC2)c1	-49	x	-14	x	x	3	x
Cc1cc(C(=O)N2CCN(C/C=C/c3ccccc3)CC2)cs1	16	-16	2	0	3	45*	-16
OC(CNCCc1ccccc1)COc1ccc(OCC(O)CNCCc2ccccc2)cc1 (centres undefined)	107*	x	-25	8	9	26*	42*
SMILES	aSyn 5UTR inh	APP transl inh	KLF5 inh	Ba/F3 V617F tox	BaF3 tox	IEC-6 cytotox	IEC-6 tox confirm
CC(C)OCCCNC(=O)C(Cc1ccccc1)NS(=O)(=O)c1ccc2c(c1)CCC(=O)N2 (centres undefined)	-4	x	2	x	x	0	x
Cc1cccc(NC2=C/C(=N/S(=O)(=O)c3cccs3)c3ccccc3C2=O)c1	x	-25	-10	3	3	-3	x
COc1cccc(/C=N/NC(=O)c2cc3c(OC)c(OC)ccc3[nH]2)c1OC	27	57*	33	54*	42*	55*	42*
C=CCn1cc(C(=O)NCCOC)c(=O)c2cc(S(=O)(=O)N3CCCCCC3)ccc21	2	x	-16	x	x	24*	19
O=C(Nc1ccc(NC(=O)c2cccs2)c(Cl)c1)c1cccs1	-118	x	-83	x	x	8	x
O=C(NCc1cccnc1)c1ccc(NC(=O)c2ccc([N+](=O)[O-])cc2)cc1	24	x	-20	x	x	87*	59*
O=C(Nc1ccccc1)Nc1cc(Cl)cc(Cl)c1	-21	4	-24	-4	3	6	x
c1ccc2c(NCCc3c[nH]c4ccccc34)c3ccccc3nc2c1	i	x	-19	x	x	22*	16
COC(=O)c1ccc(Nc2cc(C)nc3ccc(C)cc23)cc1	53	x	35	11	3	26*	27*
Cc1ccc2sc(N(CCCN(C)C)C(=O)CCS(=O)(=O)c3ccccc3)nc2c1C	44	x	5	x	x	24*	5
O=C(NC1CCCC1)C1CCN(C(=O)c2cccc(Cl)c2)CC1	-6	x	8	x	x	8	x
Cc1ccc(C)c(NC(=O)CSc2ncnc3nc[nH]c23)c1	23	-12	-23	3	5	1	x
CN1/C(=C\C(=O)c2cccnc2)C(C)(C)c2ccccc21	-7	-34	20	-1	7	0	x
Cc1ccccc1NC(=S)Nc1cccc2cnccc12	23	-11	6	2	6	44*	-1
Cc1cccc(NC(=O)CSc2nc3ccccc3nc2N2CCCCC2)c1	53	x	36	x	x	43*	29*
CN(C)CCCN1C(=O)c2cccc3c([N+](=O)[O-])ccc(c23)C1=O	x	80*	10	95*	79*	39*	27*
Cc1ccccc1CS(=O)(=O)c1ncc(Cl)c(C(=O)Nc2ccc(F)cc2)n1	64*	x	9	x	x	61*	10
O=[N+]([O-])c1cc([N+](=O)[O-])c2oc(-c3ccccc3)c(Br)c2c1O	15	x	1	x	x	29*	8
CCCCC(=O)NC(=S)Nc1ccccc1C(=O)Nc1ccccc1	-7	6	-9	-4	0	1	x
COc1cccc(-n2nc(C#N)c(Cl)cc2=O)c1	17	91*	12	8	-10	28*	29*
CCc1nc(N)nc(N)c1-c1ccc(Cl)cc1	85*	-9	13	97*	97*	49*	36*
COc1cccc(NC(=O)N2CCCC2C(=O)NCc2ccco2)c1 (centres undefined)	11	x	-10	x	x	-9	x
O=C(CN1C(=O)/C(=C\c2ccccc2Cl)Oc2ccccc21)NCc1cccnc1	-13	-8	-21	3	1	0	x
CC(C)(C)N(Cc1ccccc1)C(=O)c1cc2ccccc2o1	1	x	-12	x	x	-3	x
